Experimental data: PubChem BioAssay AID1851 (National Center for Advancing Translational Sciences (NCATS), 2009)
The whole screen tested about 16,000 compounds, of which about 4,000 (25%) were called active. Inconclusive results (about 26%) are left out. Only a sample is shown. Unmarked numbers belong to inactive results. Calls come from the whole dose curve; as a rule, active = well fitted curve in the direction sought with a large enough effect; inconclusive = small, poorly fitted or top-dose-only effect, or effect the other way; inactive = no such curve, though single readings can be large or run the other way.
% is set by controls: 0 for no effect and ±100 for the full control effect.

Each molecule was assayed against Cytochrome P450 2C9 (Homo sapiens) (UniProt P11712) (assay: Cytochrome panel assay with activity outcomes). Conditions: recombinant CYP, pro-luciferin dealkylation, luminescence, p450-cyp2c9; series mostly up to 57.1 µM; activity, negative = inhibition: at the top concentration.
Sequence of Cytochrome P450 2C9 (Homo sapiens) (P11712 whole entry, looked up): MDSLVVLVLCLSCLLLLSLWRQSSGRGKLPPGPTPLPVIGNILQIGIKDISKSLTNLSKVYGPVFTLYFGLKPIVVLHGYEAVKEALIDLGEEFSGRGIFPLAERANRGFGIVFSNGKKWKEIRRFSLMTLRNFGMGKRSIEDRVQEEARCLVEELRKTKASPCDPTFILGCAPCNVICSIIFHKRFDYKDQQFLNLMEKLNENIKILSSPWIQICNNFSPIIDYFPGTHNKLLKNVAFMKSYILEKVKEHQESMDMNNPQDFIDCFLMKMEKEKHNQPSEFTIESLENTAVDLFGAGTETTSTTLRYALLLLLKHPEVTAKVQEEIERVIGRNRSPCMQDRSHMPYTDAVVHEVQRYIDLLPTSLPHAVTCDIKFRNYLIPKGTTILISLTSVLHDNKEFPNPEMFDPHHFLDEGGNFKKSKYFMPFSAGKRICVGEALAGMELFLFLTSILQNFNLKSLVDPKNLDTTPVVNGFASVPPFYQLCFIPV
In the case of C[N+]1(CCC[N+]2(C)C[C@H]3[C@H](C2)[C@H]2C=C[C@@H]3CC2)CCOCC1 (some centres undefined), the activity, negative = inhibition is reported as -9.72% [at 11.4 µM]. For O=Nc1c(O)n(Cc2ccc(Cl)c(Cl)c2)c2ccccc12, the AC50 was 5.62 µM (active). With COc1cc(C2C(=O)N(C3CCCC3)CC(=O)N2Cc2ccco2)ccc1OC(C)C (centres undefined) the AC50 was 10 µM (active). For COc1ccc(C(=O)N2CCC3(CCCN(C(=O)Nc4cccc(F)c4)C3)CC2)cc1, the “activity, negative = inhibition” value was -11.2%. With Cc1ccc(NC(=O)c2ccc(CSc3nnc(-c4ccncc4)n3C)cc2)cc1 the “activity, negative = inhibition” value was -29.8%. In the case of COCCCNC(=O)C1CC(=O)N(CCc2ccc(OC)c(OC)c2)C1 (centres undefined), the “activity, negative = inhibition” value is reported as -2.84%. For O=C1c2cccnc2C(=O)N1Cc1ccc(F)cc1, the “activity, negative = inhibition” value was 17%. With CC12CS(=O)(=O)CC1SC(=S)N2c1ccccn1 (centres undefined) the AC50 was “inactive”. In the case of O=C1c2cccnc2C(O)N1C1CCCCC1 (centres undefined), the “activity, negative = inhibition” value is reported as -10.4%. In the case of COc1ccc(C(NC(=O)c2ccc(-c3ccccc3)cc2)c2ccccc2)cc1 (centres undefined), the “activity, negative = inhibition” value is reported as -18.1%. In the case of C[C@H]1/C=C\CC(=O)OC[C@H](C)C(=O)N2CCC[C@@H]2C(=O)OC1, the “activity, negative = inhibition” value is reported as 4.32% [at 11.4 µM]. Cc1cnc(CNc2ncncc2-c2ccc(C(=O)N(C)C)cc2)cn1 gave an activity, negative = inhibition of 26.6% [at 2.29 µM]. With O=C(NN=C1C2CC3CC(C2)CC1C3)c1ccncc1 the “activity, negative = inhibition” value was -27.1%. CS(=O)(=O)N(CC(=O)Nc1cccc(F)c1)c1cccc([N+](=O)[O-])c1 was tested, and the AC50 was 3.55 µM (active). For COc1cccc(-n2ccnc2SCC(=O)Nc2nccs2)c1, the AC50 was 11.2 µM (active). In the case of O=C1[C@@H]2[C@H]3[C@H](O)[C@H](O)C/C(=N/OCc4ccccc4)[C@H]3CC[C@H]2C(=O)N1c1ccc(F)cc1F, the “activity, negative = inhibition” value is reported as 12.6% [at 11.4 µM]. Molecule COCCNc1ncnc2ccc(-c3c(C)noc3C)cc12 has an activity, negative = inhibition of 7.8% [at 2.29 µM]. In the case of COc1cc(N2CCOCC2)ncn1, the “activity, negative = inhibition” value is reported as -23.1%. CCCN1C(=O)C(Cc2nc3ccccc3c(=O)n2C)c2ccccc21 (centres undefined) was tested, and the AC50 was 12.6 µM (active). For CCN(Cc1ccccc1)Cc1cccc([N+](=O)[O-])c1, the AC50 was 10 µM (active). CC1(C)O[C@H]2[C@@H](c3[nH]nc4c(=O)[nH]c(=O)[nH]c34)OC[C@H]2O1 gave an activity, negative = inhibition of 5.4% [at 11.4 µM]. Molecule CC1(CCC(=O)OC2CCCCC2)OCCO1 has an activity, negative = inhibition of -10.2% [at 11.4 µM]. COCC(=O)N1CCC2(CC1)CCN(C(=O)Nc1cccc(F)c1)CC2 was tested, and the “activity, negative = inhibition” value was -5.51%. COC(=O)C1=C(CSc2nncn2C)NC(=O)NC1c1ccc(F)cc1 (centres undefined) was tested, and the “activity, negative = inhibition” value was -23.8%.
